# Measurements from article PMC7862700, “An all-to-all approach to the identification of sequence-specific readers for epigenetic DNA modifications on cytosine”.
# Assays:
# Test in all cases: DAPPL (digital affinity profiling via proximity ligation, sequencing); 10 mM Tris-HCl pH 7.5, 50 mM NaCl, 1 mM DTT, 4% glycerol, room temperature, 30 min; GST-TFs on glutathione beads, 16-mer random dsDNA library, 0.1% formaldehyde crosslink after washing; high values mean tight binding
# Settings in all cases: protein: recombinant; tags: N-terminal GST; dsDNA, one strand shown
# FLI1 = target: T1, FLI1 (Homo sapiens, UniProt Q01543 1-452)
# T1 sequence: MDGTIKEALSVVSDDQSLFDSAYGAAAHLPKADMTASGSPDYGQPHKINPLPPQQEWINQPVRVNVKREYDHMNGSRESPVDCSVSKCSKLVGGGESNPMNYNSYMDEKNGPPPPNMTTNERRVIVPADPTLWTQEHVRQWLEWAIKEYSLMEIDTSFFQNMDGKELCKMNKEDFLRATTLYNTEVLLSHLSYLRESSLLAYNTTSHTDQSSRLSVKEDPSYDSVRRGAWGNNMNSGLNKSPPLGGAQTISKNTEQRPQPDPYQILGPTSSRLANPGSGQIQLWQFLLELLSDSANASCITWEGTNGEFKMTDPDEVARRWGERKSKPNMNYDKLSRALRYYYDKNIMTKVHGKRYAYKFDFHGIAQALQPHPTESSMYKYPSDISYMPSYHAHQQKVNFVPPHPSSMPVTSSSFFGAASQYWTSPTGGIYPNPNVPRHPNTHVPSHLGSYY
# In short: (§1)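 Each value of binding signal is a hexamer's read frequency for a factor divided by the same hexamer's frequency in the tag-only sample. Barcoded, bead-captured GST fusions of human transcription factors made in yeast were pooled with that sample and incubated with 200 nmole of a random double-stranded 16-mer DNA library in Tris/NaCl/DTT/glycerol buffer at room temperature for 30 min. Washing, 0.1% formaldehyde crosslinking, proximity ligation, PCR and Illumina NextSeq500 sequencing followed.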
# ELK1 = target: T2, ELK1 (Homo sapiens, UniProt P19419 1-428)
# T2 sequence: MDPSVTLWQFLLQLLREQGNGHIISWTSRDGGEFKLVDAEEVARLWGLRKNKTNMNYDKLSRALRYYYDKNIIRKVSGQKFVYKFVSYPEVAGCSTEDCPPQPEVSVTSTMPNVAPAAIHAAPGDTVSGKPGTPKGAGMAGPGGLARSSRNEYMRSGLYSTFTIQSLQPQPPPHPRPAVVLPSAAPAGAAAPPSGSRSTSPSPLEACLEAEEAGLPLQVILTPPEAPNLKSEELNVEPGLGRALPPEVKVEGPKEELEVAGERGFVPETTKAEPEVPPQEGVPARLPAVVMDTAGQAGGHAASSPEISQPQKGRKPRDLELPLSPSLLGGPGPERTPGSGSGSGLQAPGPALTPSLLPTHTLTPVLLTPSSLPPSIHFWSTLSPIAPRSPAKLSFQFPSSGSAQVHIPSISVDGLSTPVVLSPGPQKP
# In short: as §1
# GABPA = target: T3, GABPA (Homo sapiens, UniProt Q06546 1-454)
# T3 sequence: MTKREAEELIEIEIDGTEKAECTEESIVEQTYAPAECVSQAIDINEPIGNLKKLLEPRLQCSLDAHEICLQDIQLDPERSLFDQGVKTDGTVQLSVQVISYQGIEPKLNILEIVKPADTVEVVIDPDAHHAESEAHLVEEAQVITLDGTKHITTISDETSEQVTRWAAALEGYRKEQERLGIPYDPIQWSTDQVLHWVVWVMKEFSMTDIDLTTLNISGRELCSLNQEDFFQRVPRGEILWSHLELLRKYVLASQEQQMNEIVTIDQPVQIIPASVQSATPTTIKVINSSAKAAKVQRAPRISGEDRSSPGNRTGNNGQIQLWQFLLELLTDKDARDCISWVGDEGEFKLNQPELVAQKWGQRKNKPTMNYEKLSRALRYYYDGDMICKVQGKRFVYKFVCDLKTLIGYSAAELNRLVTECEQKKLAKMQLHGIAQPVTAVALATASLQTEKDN
# In short: as §1
# ERG = target: T4, ERG (Homo sapiens, UniProt P11308 1-479)
# T4 sequence: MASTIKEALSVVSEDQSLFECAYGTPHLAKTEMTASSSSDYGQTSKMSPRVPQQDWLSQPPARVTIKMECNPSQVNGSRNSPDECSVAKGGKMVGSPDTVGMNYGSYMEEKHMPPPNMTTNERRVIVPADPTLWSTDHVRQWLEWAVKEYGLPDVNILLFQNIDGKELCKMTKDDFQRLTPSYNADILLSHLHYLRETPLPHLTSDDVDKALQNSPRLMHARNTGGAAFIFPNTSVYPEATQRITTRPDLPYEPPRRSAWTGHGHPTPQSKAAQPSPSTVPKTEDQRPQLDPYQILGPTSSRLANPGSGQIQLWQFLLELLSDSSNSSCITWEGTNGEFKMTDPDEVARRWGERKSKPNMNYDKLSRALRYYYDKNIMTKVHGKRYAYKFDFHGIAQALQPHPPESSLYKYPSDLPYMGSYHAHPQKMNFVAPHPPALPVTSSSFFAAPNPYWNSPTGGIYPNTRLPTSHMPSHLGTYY
# In short: as §1
# ELF1 = ELF1 (Homo sapiens, UniProt P32519 1-619)
# In short: as §1
# EHF = target: T5, EHF (Homo sapiens, UniProt Q9NZC4 1-300)
# T5 sequence: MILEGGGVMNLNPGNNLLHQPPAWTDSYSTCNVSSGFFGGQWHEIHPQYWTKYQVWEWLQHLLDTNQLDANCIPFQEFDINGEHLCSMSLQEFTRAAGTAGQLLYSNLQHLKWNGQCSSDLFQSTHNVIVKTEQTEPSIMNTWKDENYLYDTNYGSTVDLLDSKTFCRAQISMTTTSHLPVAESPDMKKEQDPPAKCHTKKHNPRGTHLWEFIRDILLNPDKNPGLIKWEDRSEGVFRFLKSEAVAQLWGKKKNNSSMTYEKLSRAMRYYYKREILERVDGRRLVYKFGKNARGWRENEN
# In short: as §1
# SPI1 = SPI1 (Homo sapiens, UniProt P17947 1-270)
# In short: as §1
# SPIB = SPIB (Homo sapiens, UniProt Q01892 1-262)
# In short: as §1
# ELK3 = target: T6, ELK3 (Homo sapiens, UniProt P41970 1-407)
# T6 sequence: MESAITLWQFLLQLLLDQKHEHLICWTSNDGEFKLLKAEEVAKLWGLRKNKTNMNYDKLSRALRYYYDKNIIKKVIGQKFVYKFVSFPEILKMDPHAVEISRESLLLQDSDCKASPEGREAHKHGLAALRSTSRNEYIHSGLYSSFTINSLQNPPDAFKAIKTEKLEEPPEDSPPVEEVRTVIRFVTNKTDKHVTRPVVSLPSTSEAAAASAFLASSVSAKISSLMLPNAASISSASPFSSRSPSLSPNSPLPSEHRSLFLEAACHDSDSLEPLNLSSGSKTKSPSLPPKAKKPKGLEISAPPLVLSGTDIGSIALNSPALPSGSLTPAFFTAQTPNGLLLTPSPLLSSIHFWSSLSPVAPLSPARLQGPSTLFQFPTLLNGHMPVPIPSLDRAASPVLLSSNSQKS
# In short: as §1
# ELF1, sequence (P32519 whole entry): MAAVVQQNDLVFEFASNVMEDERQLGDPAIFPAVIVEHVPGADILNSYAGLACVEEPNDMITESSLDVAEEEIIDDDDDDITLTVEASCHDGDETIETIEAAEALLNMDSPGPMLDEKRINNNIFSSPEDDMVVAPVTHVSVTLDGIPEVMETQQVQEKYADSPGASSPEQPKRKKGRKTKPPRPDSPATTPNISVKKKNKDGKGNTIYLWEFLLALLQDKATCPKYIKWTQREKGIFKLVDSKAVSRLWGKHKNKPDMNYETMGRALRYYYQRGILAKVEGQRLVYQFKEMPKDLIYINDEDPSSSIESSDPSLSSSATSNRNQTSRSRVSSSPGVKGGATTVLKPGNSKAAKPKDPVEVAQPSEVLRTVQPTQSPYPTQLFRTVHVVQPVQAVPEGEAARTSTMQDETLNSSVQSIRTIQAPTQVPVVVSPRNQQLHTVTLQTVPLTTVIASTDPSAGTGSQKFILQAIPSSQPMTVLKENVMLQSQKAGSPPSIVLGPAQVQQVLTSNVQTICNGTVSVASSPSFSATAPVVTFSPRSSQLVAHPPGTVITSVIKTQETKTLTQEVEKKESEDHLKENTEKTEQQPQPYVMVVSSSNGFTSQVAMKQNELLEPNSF
# SPIB, sequence (Q01892 whole entry): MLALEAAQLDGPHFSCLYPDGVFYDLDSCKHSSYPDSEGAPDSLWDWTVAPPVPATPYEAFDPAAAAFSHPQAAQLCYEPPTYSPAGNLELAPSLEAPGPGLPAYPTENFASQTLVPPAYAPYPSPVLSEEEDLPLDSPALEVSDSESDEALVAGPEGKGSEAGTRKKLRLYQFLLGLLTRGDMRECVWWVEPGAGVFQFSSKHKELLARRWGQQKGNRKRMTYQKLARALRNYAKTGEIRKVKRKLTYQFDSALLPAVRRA
sequence,measurement,setting,value
TTAATG,binding signal,FLI1,"1.24 fold enrichment (6-mer frequency, TF over GST control)"
same,binding signal,ELK1,"1.27 fold enrichment (6-mer frequency, TF over GST control)"
same,binding signal,GABPA,"1.3 fold enrichment (6-mer frequency, TF over GST control)"
same,binding signal,ERG,"1.14 fold enrichment (6-mer frequency, TF over GST control)"
same,binding signal,ELF1,"1.17 fold enrichment (6-mer frequency, TF over GST control)"
same,binding signal,EHF,"1.19 fold enrichment (6-mer frequency, TF over GST control)"
same,binding signal,SPI1,"1.24 fold enrichment (6-mer frequency, TF over GST control)"
same,binding signal,SPIB,"1.2 fold enrichment (6-mer frequency, TF over GST control)"
same,binding signal,ELK3,"1.14 fold enrichment (6-mer frequency, TF over GST control)"
